The campaign covered roughly 310,000 compounds. About 14,000 (4.5%) showed an effect of 50% or more. The effect is printed as a negative number. What follows is part of a selection rich in strong results, with near analogues and random picks from the rest.
What follows are molecules tested against human ether-à-go-go-related gene (hERG) potassium channel (human, UniProt Q12809) (assay: primary screen, population patch clamp on CHO cells stably expressing hERG; higher = less effect of the substance).
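Further: peak tail current of the secondary pulse compared with the same well before compound.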

Sequence of human ether-à-go-go-related gene (hERG) potassium channel (Q12809 whole entry, looked up): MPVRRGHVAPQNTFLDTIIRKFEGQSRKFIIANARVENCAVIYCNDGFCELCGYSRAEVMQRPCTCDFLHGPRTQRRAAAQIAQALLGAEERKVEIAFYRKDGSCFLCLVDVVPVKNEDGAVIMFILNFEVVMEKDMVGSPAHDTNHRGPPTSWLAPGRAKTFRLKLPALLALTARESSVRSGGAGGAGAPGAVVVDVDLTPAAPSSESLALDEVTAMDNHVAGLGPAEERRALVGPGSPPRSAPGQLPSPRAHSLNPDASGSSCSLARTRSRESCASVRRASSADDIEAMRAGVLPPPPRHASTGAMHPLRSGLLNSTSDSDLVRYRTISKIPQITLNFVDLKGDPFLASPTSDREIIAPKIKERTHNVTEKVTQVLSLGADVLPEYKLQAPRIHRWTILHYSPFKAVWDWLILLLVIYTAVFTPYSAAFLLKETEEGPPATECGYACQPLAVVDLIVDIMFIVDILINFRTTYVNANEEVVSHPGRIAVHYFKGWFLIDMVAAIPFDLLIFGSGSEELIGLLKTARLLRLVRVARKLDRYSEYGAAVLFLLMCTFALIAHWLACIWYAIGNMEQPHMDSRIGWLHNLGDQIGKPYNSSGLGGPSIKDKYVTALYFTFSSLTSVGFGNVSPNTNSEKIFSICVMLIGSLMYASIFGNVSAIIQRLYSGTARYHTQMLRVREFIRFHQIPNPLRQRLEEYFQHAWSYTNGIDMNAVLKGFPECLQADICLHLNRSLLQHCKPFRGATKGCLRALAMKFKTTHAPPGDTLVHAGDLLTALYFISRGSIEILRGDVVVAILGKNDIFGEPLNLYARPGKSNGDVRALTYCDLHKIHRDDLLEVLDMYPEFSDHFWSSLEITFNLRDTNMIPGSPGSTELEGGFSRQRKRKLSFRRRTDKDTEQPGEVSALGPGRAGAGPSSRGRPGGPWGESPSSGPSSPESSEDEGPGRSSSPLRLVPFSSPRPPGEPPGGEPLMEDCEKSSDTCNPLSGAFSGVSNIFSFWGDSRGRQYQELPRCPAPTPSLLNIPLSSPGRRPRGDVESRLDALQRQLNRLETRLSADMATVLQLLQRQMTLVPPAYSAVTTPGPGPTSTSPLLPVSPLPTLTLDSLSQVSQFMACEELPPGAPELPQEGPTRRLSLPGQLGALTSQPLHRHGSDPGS

SMILES	hERG current change (%, negative = inhibition) at 10uM [%]
N=c1c(S(=O)(=O)c2ccc(Cl)cc2)cc2c(=O)n3ccccc3nc2n1CCc1ccccc1	4.68
COc1ccccc1OCC(O)Cn1c(=N)n(CCN2CCCCC2)c2ccccc21.Cl (stereo not shown)	-65.4
FC(F)(F)c1cc(Sc2ccccc2)nc(-c2ccccn2)n1	-19.3
COc1cc(OC)c(CN2CCCCCCC2)cc1Br	-22.4
Cc1ccc(S(=O)(=O)N(C)CCCC(=O)NCc2ccc3c(c2)OCO3)cc1	-23.5
Cc1nn(C)c(Cl)c1CN1CCCC(CO)(Cc2ccccc2)C1 (stereo not shown)	-6.66
Nc1c(Cl)cc(C(=O)c2c3ccccc3[n+]([O-])n2CCC[NH3+])cc1Cl.[Cl-]	-20.9
COc1cccc(CNC(=O)COC(=O)c2cc(Br)c(Br)s2)c1	14.8
O=C(CSc1ncccc1-c1nc2ccccc2[nH]1)Nc1ccc2c(c1)OCCO2	-30.8
O=C(Nc1ccc(N2CCOCC2)cc1)NC1CCCCC1	6.25
CCN1CCN(CCCN(Cc2ccco2)C(=S)Nc2cccc(Cl)c2C)CC1	-61.2
O=C(CC(c1ccccc1)c1ccccc1)N1CCN(c2ccccn2)CC1	-53.4
CCCc1[nH]n(-c2ccc([N+](=O)[O-])cc2)c(=O)c1C=NCCc1c[nH]c2ccccc12	8.42
COC(=O)c1cccc(N2C(=O)c3ccccc3S2(=O)=O)c1	-9.36
Cc1ccc(C)c(S(=O)(=O)N2CCCOC2CNC(=O)C(=O)NCCCN2CCOCC2)c1 (stereo not shown)	0.752
CC1(C)NC(C(=O)O)Cc2c1[nH]c1ccccc21 (stereo not shown)	3.65
O=C(NC1CCCCC1)C1COc2ccccc2O1 (stereo not shown)	-7.19
Cc1cc(C)n2nc(C(=O)OC(C)C(=O)c3ccccc3)nc2n1 (stereo not shown)	17.9
Cl.Oc1ccc(Nc2nc(N3CCCC3)c3ccccc3n2)cc1	-70.2
CC(=O)c1ccc(N2CCN(C(=O)C3CCN(S(=O)(=O)c4ccc5c(c4)CC(C)N5C(=O)C4CC4)CC3)CC2)cc1 (stereo not shown)	-8.83
Cc1c(CN2CCCC(C(=O)c3cccc(Cl)c3)C2)c(=O)n(-c2ccccc2)n1C (stereo not shown)	-24
Cc1cc2c(=O)n(Cc3ccco3)c(SCC(=O)c3ccc(Cl)s3)nc2s1	-18.6

SMILES	hERG current change (%, negative = inhibition) at 10uM [%]
N#Cc1ccc(Cn2cc(C=O)c3ccccc32)cc1	-80.8
O=C(NCCN1CCOCC1)c1ccccc1N1C(=O)[C@@H]2Cc3c([nH]c4ccccc34)C(c3ccc(F)cc3)N2C1=O (stereo partly shown)	-47.2
Cc1cc(C)nc(/N=C(\N)Nc2ccccc2-c2ccccc2)n1	-43.2
Cc1ccc(C(=O)Nc2ccc(N3CCN(C(=O)c4ccco4)CC3)cc2)cc1	10.4
Cc1cc(/C=C(/C#N)C(=O)O)c(C)n1CCC(C)C	4.68
CC(=NCC1CCCO1)c1c(O)n(C2CCCCC2)c(=O)[nH]c1=O (stereo not shown)	-9.77
O=C(C1CCCN(S(=O)(=O)c2ccccc2)C1)N1CCN(c2ccc(F)cc2)CC1 (stereo not shown)	-75.7
CCOc1ccc(CN2CCNC(=O)C2CC(=O)NCCCC2CCCC2)cc1 (stereo not shown)	-34.1
Cc1cc(C)n2nc(SCCOc3ccccc3)nc2n1	-38.7
C/C(=N\N1CCN(c2ccc(Cl)cc2)CC1)c1cccc([N+](=O)[O-])c1	-12.4
COCCn1c(=S)[nH]c2ccccc21	28.7
Cc1nonc1CC(=O)N1CCCC(C(=O)c2ccc(Cl)cc2)C1 (stereo not shown)	-8.66
COc1ccc(-c2noc(CN(C)C(=O)CCN3C(=O)[C@H]4CC=CC[C@H]4C3=O)n2)cc1	-2
CSCCC(NS(=O)(=O)c1ccccc1)C(=O)OC(C)C(=O)Nc1ccc(Cl)cn1 (stereo not shown)	-58.8
COC(=O)c1ccc(CSc2nnc3c(Cl)cc(Cl)cn23)o1	10.9
O=C(NCC(=O)N1CCC(Cc2ccccc2)CC1)c1ccc(Cl)cc1	-23.3
CN(C)CCN(C(=O)CN1C(=O)c2ccccc2C1=O)c1nc2cc3c(cc2s1)OCO3.Cl	-57
O=C(CSc1nc2[nH]ncc2c(=O)n1-c1ccccc1)c1ccc2c(c1)OCCO2	-6.39
O=C(NC1CC1)C1CCN(S(=O)(=O)c2cc([N+](=O)[O-])ccc2Cl)CC1	-28
CC(=O)c1cccc(OCC(=O)N(C)CC(=O)Nc2ccc(F)cc2)c1	-8.68
O=C(NCCCN1CCN(Cc2ccccc2Cl)CC1)Nc1ccccc1	-56.8
CSc1ccccc1NC(=O)CN(C)C(C)C(=O)Nc1ccc(C#N)cc1 (stereo not shown)	-63.1

SMILES	hERG current change (%, negative = inhibition) at 10uM [%]
CCN(Cc1ccc2c(c1)OCO2)C(=O)CSc1nc(C)nc2sc(C)c(C)c12	-5.76
Clc1ccc(Nc2ccc(-n3ccnc3)nn2)cc1Cl	-9.9
O=C(COC(=O)c1cc([N+](=O)[O-])ccc1N1CCOCC1)Nc1ncc(Cl)cc1Cl	-29.2
CC1(C)Cc2nc3sc4c(N(CCO)CCO)ncnc4c3cc2CO1	3.56
COc1ccc(CN2CCC(C(=O)c3ccc(Cl)cc3)CC2)cc1	-78.7
CCCCOc1ccccc1P(=O)(O)CP(=O)(c1ccccc1)c1ccccc1	-3.64
CSc1ccc(CN2CCCCCC2)cc1	-35
O=C(NCc1ccc(F)cc1)C(c1ccccc1)c1ccccc1	4.43
Cc1c(C(O)CN2CCN(Cc3ccc4c(c3)OCO4)CC2)c2ccccc2n1C (stereo not shown)	-75.6
O=C(NCc1ccccc1F)c1cccc(S(=O)(=O)N2CCCCCC2)c1	7.87
O=C(N/N=C/c1c[nH]c2ccc(Br)cc12)C1CC1	4.6
CCCN(CCC)S(=O)(=O)c1ccc2c(c1)CCCN2C(C)=O	-47.2
O=C(NC(=S)Nc1ccc(-c2ccc(CO)o2)cc1)c1cccs1	21
COc1ccc(C(C(=O)NC2CCCC2)N(C(=O)c2ccoc2C)c2ccc(C)c(C)c2)cc1 (stereo not shown)	15.1
NC(=O)COn1c(SCC(N)=O)nc2ccccc2c1=O	19.3
O=S(=O)(NCCc1cn2ccccc2n1)c1ccc(-c2ccccc2)cc1	-62
NC(=O)c1cc(C(N)=O)nc(Cl)n1	16.1
CC(C)(C)OC(=O)NNc1c2ccccc2nc2ccccc12	-27.7
COc1ccc(CNC(=O)C2CC(=O)N(C3CCCCC3)C2)cc1 (stereo not shown)	13.7
CC(=O)c1ccccc1OCC(O)CN1CCN(C(c2ccccc2)c2ccccc2)CC1 (stereo not shown)	-66.7
CCc1cc(C(=O)c2ccc(OC)cc2)c(N)s1	-12.7
CCn1c(SCC(=O)N/N=C/C(C)=C\c2ccco2)nnc1-c1ccccc1	-39

SMILES	hERG current change (%, negative = inhibition) at 10uM [%]
Cc1cc(N2CCCC2)nc2ccccc12	-41.2
c1ccc(Cn2c(NCc3ccco3)nc3ccccc32)cc1	-51
CC1(C)CC(=O)C=C(Nc2ccccc2O)C1	15.7
O=C(C1COc2ccccc2O1)N1CCN(Cc2ccccc2)CC1 (stereo not shown)	-7.63
COc1ccc(CN2CCN(C(=O)Cc3ccccc3)CC2)c(OC)c1	-31.5
CC1CCN(CCC(=O)Nc2ccccc2)CC1	-10.1
COc1ccccc1N(C)S(=O)(=O)c1ccc(C(=O)OCC(=O)NCc2cccs2)cc1	5.35
CC1CC(C)CN(S(=O)(=O)c2cccc(C(=O)N3CCN(c4ccc(F)cc4)CC3)c2)C1 (stereo not shown)	-51.9
O=C(O)Cn1nc2c3c(cccc3c1=O)-c1ccccc1-2	8.18
O=C(c1cccc([N+](=O)[O-])c1)c1ccc2c(c1)C(=O)NC2=O	-11.5
Cc1cc(C)n2nc(C)c(-c3ccc(Cl)cc3)c2n1	27.1
Cc1ccc(C)c(NC(=O)c2ccc3nccnc3c2)c1	2.6
CCCCN(C(=S)Nc1cccc(SC)c1)C1CCN(C(C)=O)CC1	-28.9
COc1ccc(NC(=O)c2cc3c(=O)n4ccccc4nc3n2C)c(OC)c1	2.99
Cc1cc(C)c(C)c(S(=O)(=O)N2CCC(C(=O)NCC(c3ccccc3)N(C)C)CC2)c1C (stereo not shown)	-48.9
O=C(NCCc1ccccc1F)C1CC(=O)N(c2ccccc2)C1 (stereo not shown)	1.17
COc1ccccc1Nc1nc(N)nc(CN2CC(C)CC(C)C2)n1 (stereo not shown)	-73.8
Cc1nonc1C(=O)N/N=C/c1ccc(O)c(O)c1	-29.7
COc1ccc(-c2[nH]ncc2CN2CCC(OCc3ccccn3)CC2)c(F)c1	-31.1

From publication PMC4336329 (PLoS ONE, 2015)
